Source: PubChem BioAssay
This is a sample that favours compounds with a hit; in the whole collection about 1.9% have one here.
PREPL inh = human PREPL enzyme inhibition. Q4J6C6. recombinant PREPL, fluorescence polarization activity-based probe. inhibition, % at 5.96 µM. 320,000 compounds, 0.68% hits; in the data active = inhibition above about 43%;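 note: 0% = enzyme with DMSO and 100% = wells lacking enzyme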
LYPLA1 inh = LYPLA1 (human) inhibition in PME1 counter-screen. O75608. recombinant LYPLA1, FP-Rh probe fluorescence polarization. 320,000 compounds, 0.16% hits. inhibition, % at 5.9 µM;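 active = inhibition above the mean of all tested compounds plus 3 SD, set per campaign, cut at about 14% in these data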;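 note: inhibitors block serine hydrolase probe labeling of LYPLA1 so polarization falls; 0% = enzyme with DMSO and 100% = wells lacking LYPLA1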
Target sequence (O75608 whole entry, looked up): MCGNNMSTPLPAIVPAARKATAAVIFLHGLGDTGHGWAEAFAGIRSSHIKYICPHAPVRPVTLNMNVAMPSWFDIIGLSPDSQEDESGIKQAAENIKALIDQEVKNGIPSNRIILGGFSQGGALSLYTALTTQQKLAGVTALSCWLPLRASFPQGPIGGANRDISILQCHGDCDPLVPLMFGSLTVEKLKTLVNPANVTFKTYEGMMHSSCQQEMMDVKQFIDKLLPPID
GSTO1 counter = GSTO1 inhibition, counter-screen for RBBP9 inhibitors. inhibition, % at 5.96 µM. P78417. 300,000 compounds, 1.1% hits. AID 1974. recombinant GSTO1, activity-based probe fluorescence polarization;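 active = inhibition above the campaign mean inhibition plus 3 SD, cut at about 35% in these data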;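 note: 0% = GSTO1-1 with DMSO and 100% = wells lacking GSTO1-1 enzyme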
Target sequence (P78417 whole entry, looked up): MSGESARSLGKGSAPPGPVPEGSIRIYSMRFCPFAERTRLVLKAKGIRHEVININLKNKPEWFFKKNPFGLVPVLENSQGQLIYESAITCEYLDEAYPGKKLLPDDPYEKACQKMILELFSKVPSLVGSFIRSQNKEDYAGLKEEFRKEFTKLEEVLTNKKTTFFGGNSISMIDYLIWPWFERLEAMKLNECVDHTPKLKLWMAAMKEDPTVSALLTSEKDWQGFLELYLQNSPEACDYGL
Fam108B counter = counter-screen for RBBP9 inhibitors: inhibitors of mouse Fam108B | 300,000 compounds, 0.33% hits | AID 1947 | inhibition, % at 9.51 µM | recombinant Fam108B, FP-Rh probe fluorescence polarization;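 active = inhibition above the screen mean inhibition plus 3 SD, computed separately per campaign, cut at about 18% in these data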;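 note: inhibitors lower polarization as less probe binds the enzyme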
LYPLA2 counter = counter-screen for PME1 inhibitors: inhibitors of human LYPLA2. inhibition, % at 5.9 µM. recombinant LYPLA2, FP-Rh probe fluorescence polarization. AID 2177. 320,000 compounds, 0.38% hits;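 active = inhibition above the screen-wide mean plus 3 SD, limit set per campaign, cut at about 26% in these data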;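 note: 0% = LYPLA2 with DMSO and 100% = wells lacking LYPLA2 enzyme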
PME-1 inh = PME-1 (human) inhibition. AID 2130. 320,000 compounds, 0.53% hits. inhibition, % at 5.9 µM. Q9Y570. recombinant PME-1, FP-Rh probe fluorescence polarization;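 active = inhibition above the campaign mean of all compounds plus 3 SD, cut at about 26% in these data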;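 note: competitive labeling of PME-1 active site by serine hydrolase directed probe; 0% = PME-1 with DMSO and 100% = wells lacking PME-1 enzyme; inhibitors block probe labeling so polarization falls and inhibition rises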
Fam108b inh conf = Fam108b (mouse) hydrolase inhibition, confirmation assay; shares compounds with Fam108B counter; recombinant Fam108b, FP-Rh probe fluorescence polarization; inhibition, % at 9.51 µM; 930 compounds, 44% hits;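 active = inhibition above a limit from the primary screen, the mean over all compounds plus 3 SD, cut at about 19% in these data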;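 note: 0% = median of active Fam108b wells and 100% = catalytically dead S170A mutant; inhibitors free the probe so polarization falls as inhibition rises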
Fam108b inh = inhibits mouse Fam108b in gel-based ABPP; shares compounds with Fam108B counter; recombinant Fam108b, fluorophosphonate probe; inhibition, % at 20 µM; 260 compounds, 44% hits; AID 588649; in the data active = inhibition above about 40%
* marks the source's active call; other numbers are inactive results; · = no result given.

SMILES	PREPL inh	LYPLA1 inh	GSTO1 counter	Fam108B counter	LYPLA2 counter	PME-1 inh	Fam108b inh conf	others
COc1ccc(/C=N/NC(=O)C(=O)/C=C2\NC3(CCCC3)Cc3ccccc32)cc1	3	-14	-5	-15	-16	-10	·
COc1ccccc1C(=O)OCC(=O)NC1CCCC1	0	4	-8	3	7	3	·
Cc1nc2ccccc2c(=O)n1/N=C/C=C/c1ccccc1	1	0	7	24*	6	1	83*
COc1ccc(CNC(=O)COC(=O)c2nc3nc(C)cc(C)n3n2)cc1	-2	-4	·	·	-3	-2	·
Cc1ccc(OCC(=O)N2CCC3(CC2)CC(=O)c2ccccc2O3)cc1	1	4	2	-3	6	3	·
COc1ccc(-c2cc(C(=O)N3CCN(S(=O)(=O)c4ccccc4)CC3)[nH]n2)cc1	3	1	1	-2	7	5	·
Cc1ccc2c(c1C)NC(C(=O)O)C1CC=CC21 (stereo not given)	20	-3	51*	23*	9	-3	8
O=C(CSc1nc(=O)n(CCN2CCOCC2)c2c1CCC2)Nc1ccc(OC(F)(F)F)cc1	23	-1	-24	0	6	-2	·
CCOc1ncccc1C(=O)OCC(=O)NC1CCCCC1	5	·	·	·	·	·	·
CCc1cc(/C(Cc2ccccn2)=N\O)c(O)cc1O	5	2	-2	10	9	10	·
CCOC(=O)Cc1csc(NC(=O)/C=C/c2ccc(OC)cc2)n1	2	-1	0	-2	-2	-14	·
O=[N+]([O-])c1ccc(NCCCNS(=O)(=O)c2ccc(Cl)cc2)c(Cl)c1	-63	-2	3	-7	27*	-1	·
O=C(NC1CCCCCCC1)c1ccc(Br)o1	1	-1	-4	1	6	-1	·
O=C(O)c1ccc(N/N=C/c2ccc(-c3ccc(Cl)cc3Cl)o2)cc1	42	11	14	28*	10	64*	23*
N[C@H](CSCc1ccccc1)C(=O)Nc1ccc([N+](=O)[O-])cc1	8	-11	8	29*	0	26*	-5
O=C(CN1C(=O)NC2(CCCC2)C1=O)Nc1ccccc1N1CCCCC1	4	-2	1	1	0	0	·
COc1ccc(C2C3=C(CC(C)(C)CC3=O)Nc3c2c(=O)[nH]c(=O)n3Cc2ccccc2)cc1 (stereo not given)	11	7	9	21*	-2	-4	22*
COc1ccc(CCNC(=O)c2coc(=O)c(Br)c2)cc1	7	8	-6	1	8	4	·
CCOC(=O)C1CCCN(C(=O)c2ccc3nc(-c4ccccc4)c(-c4ccccc4)nc3c2)C1 (stereo not given)	-9	-3	5	-1	2	0	·
O=c1oc(-c2ccccc2NS(=O)(=O)c2ccccc2)nc2ccccc12	8	-3	-281	21*	-1	-3	18
CCCC[C@@H]1CNCCN1CC1(c2ccccc2)CC1	-3	-1	-1	0	-1	-3	·
O=C(NCc1ccccc1)c1ccc2c(=O)n(CC3CCCO3)c(=S)[nH]c2c1 (stereo not given)	11	0	13	0	0	-1	·
Oc1ccc(Nc2nc3ccccc3nc2Nc2ccc(O)cc2)cc1	27	-13	-42	45*	-20	33*	15
O=C(O)c1cccc(-n2cccc2/C=C/[N+](=O)[O-])c1	11	-2	6	25*	3	-13	1
CCn1c2ccccc2c2cc(NC(=O)c3cc(OC)c(OC)c(OC)c3)ccc21	27	-7	-3	19*	-5	13	-5
SMILES	PREPL inh	LYPLA1 inh	GSTO1 counter	Fam108B counter	LYPLA2 counter	PME-1 inh	Fam108b inh conf	others
Cc1ccc2[nH]c3ccccc3c(=O)c2c1	4	1	-5	-2	4	7	·
Cc1ccc(C(C)C)c(OCc2ccc(C(=O)N/N=C/c3ccc(O)cc3O)cc2)c1	13	-20	-43	28*	2	35*	9
Clc1ccccc1C(c1ccccc1)(c1ccccc1)n1ccnc1	16	-3	-2	32*	-3	-14	46*	Fam108b inh=45*
Cc1ccc(-n2[nH]c(C)c(/C=N/Nc3ccc([N+](=O)[O-])cc3[N+](=O)[O-])c2=O)cc1C	16	6	35	25*	15	30*	12
COc1ccc(-c2cc(-c3c(O)c(OC)c4occc4c3OC)[nH]n2)cc1OC	51*	-9	10	23*	1	31*	1
O=C(CCn1cccn1)Nc1ccc2c(c1)OCO2	19	-3	0	18*	6	8	6
O=C(O)c1ccc(N/N=C/c2ccc(-c3cc(Cl)ccc3Cl)o2)cc1	29	3	28	22*	7	13	4
COC(=O)[C@]1(C)N[C@H](CN(C)C(=O)NC(C)C)[C@@H]2C(=O)N(C)C(=O)[C@@H]21	9	·	·	·	·	·	·
COc1cccc(/C=N/Nc2nc(Nc3ccc([N+](=O)[O-])cc3)nc(N3CCCC3)n2)c1O	29	-14	-35	25*	-23	5	31*
COc1ccc(NC(=O)CN2C(=O)NC(C)(c3ccccc3)C2=O)cc1Cl (stereo not given)	0	9	-3	0	4	-3	·
CC(=O)c1ccc(OCC(=O)N2CCCC2c2ccc3c(c2)OCCCO3)cc1 (stereo not given)	12	·	·	·	·	·	·
Cc1cc(/C=N/NC(N)=S)c(C)n1-c1cccc(Cl)c1	3	1	3	-1	1	4	·
COc1ccccc1NS(=O)(=O)c1ccc2oc(SC(C)C(=O)N3CCNC3=O)nc2c1 (stereo not given)	-3	-1	·	·	3	18	·
CCC1(C)CC2(CCCN(CCC(=O)c3ccccc3)C2)CCO1 (stereo not given)	2	0	4	0	-1	2	·
O=[N+]([O-])c1ccc(O)c(/C=N\N=C2c3ccccc3-c3ccccc32)c1	16	3	15	21*	2	13	6
CC(CCc1ccccc1)NC(=O)CCNC(=O)c1ccccc1Cl (stereo not given)	2	·	·	·	·	·	·
CCc1cc(C(Cc2ccc3ccccc3n2)=NO)c(O)cc1O	·	·	·	·	·	·	·	Fam108b inh=40*
